From PubChem BioAssay (NCATS) come the findings set out here.

Results filed as inconclusive are left out. Entries that show only a call come without a potency. Activity calls are given as the source filed them. Calls follow the shape of the dose curve; as a rule, active = well fitted curve in the direction sought with a large enough effect; inconclusive = small, poorly fitted or top-dose-only effect, or another doubt; inactive = no such curve, though single readings can be large; an effect the other way counts as inactive or inconclusive.

Assay [1] concerns the target Alpha-galactosidase (Coffea arabica) (UniProt Q42656). As to the kind of experiment: Counterscreen for Glucocerebrosidase Inhibitors: qHTS Assay for Coffee Bean alpha-Galactosidase at pH 4.5 (AID 957). Also: series mostly up to about 77 µM. The essentials:
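Green coffee bean enzyme (2 nM final) was incubated with compounds (0.7 nM to 77 uM) and 4-methylumbelliferyl alpha-D-galactopyranoside (80 uM final) in 50 mM citric acid, 0.005% Tween-20, pH 4.5, 20 min at room temperature; AC50 from Hill fits.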
Background: A counterscreen serves to expose hits that act by an unwanted route or on another target.

The target is the same in assay [2]. The experiment in a line: Counterscreen for Glucocerebrosidase Inhibitors: qHTS Assay for Coffee Bean alpha-Galactosidase at pH 5.9 (AID 998). The essentials: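 Green coffee bean enzyme (2 nM) with 4-methylumbelliferyl alpha-D-galactopyranoside (80 uM) in 50 mM citric acid, 0.005% Tween-20, pH 5.9, 20 min at room temperature; compounds 0.7 nM–77 uM. Stopped at pH 10, fluorescence Ex365/Em440; Hill-fit AC50.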

Assay [3] is described as follows: MultiTox-Fluor Cytotoxicity Assay - LYMP1-002 - Dead Cells (AID 960). Also: potency is read from the fitted curve at half-maximal effect; nearly all actives have a fitted effect of over 60% in size. Put shortly:
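Human lymphoblastoid cells (LYMP1-002), 2500/well in complete medium, were exposed to compounds for 16 hr at 37 C. Dead-cell protease activity was read as bis-AAF-R110 fluorescence (Ex/Em 485/520), normalized to DMSO and 15 uM tetraoctylammonium bromide; AC50 from Hill fits.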

Sequence of Alpha-galactosidase (Coffea arabica) (Q42656 whole entry, looked up): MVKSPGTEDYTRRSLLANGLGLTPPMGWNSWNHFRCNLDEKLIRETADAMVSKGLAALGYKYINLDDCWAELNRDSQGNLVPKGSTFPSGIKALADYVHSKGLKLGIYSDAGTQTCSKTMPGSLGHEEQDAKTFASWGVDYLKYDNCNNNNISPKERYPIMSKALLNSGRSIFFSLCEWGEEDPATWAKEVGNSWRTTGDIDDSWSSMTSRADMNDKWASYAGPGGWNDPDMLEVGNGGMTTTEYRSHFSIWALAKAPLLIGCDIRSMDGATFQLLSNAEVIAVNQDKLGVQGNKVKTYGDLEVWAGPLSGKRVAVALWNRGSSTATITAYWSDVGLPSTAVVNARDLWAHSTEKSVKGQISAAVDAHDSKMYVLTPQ

For the compound `Nc1nc(Nc2ccccc2)nc2c1ncn2[C@@H]1O[C@@H](CO)[C@H](O)[C@@H]1O`, the compound was classed as inactive in assay [1] and in assay [2].
Take `O=C1NC(O)=NC1(c1ccccc1)c1ccccc1`: the compound was called inactive in assay [1] and in assay [2].
As to `COC(=O)[C@H](N)Cc1ccc(Cl)cc1`, the outcome in assay [1] and in assay [2] was inactive.
As to `COc1cc2nc(N3CC=[N+](C(=O)c4ccco4)CC3)nc(N)c2cc1OC`, the outcome in assay [1] and in assay [2] was inactive.
Consider `N[C@@H]1C=CC=C(C(=O)O)C1`, for which the call in assay [1] and in assay [2] was inactive.
As for `Cc1cccc(C)c1OC[C@@H](N)C(C)C`, the outcome in assay [1] and in assay [2] was inactive.
Take `CC[C@H](NC(C)C)[C@H](O)c1ccc(O)c(O)c1`: the compound was classed as inactive in assay [1] and in assay [2].
As for `CNc1ncnc2c1ncn2[C@@H]1O[C@@H](CO)[C@H](O)[C@@H]1O`, the outcome in assay [1] and in assay [2] was inactive.
Take `N[C@H](CCCP(=O)(O)O)C(=O)O`: the result in assay [1] and in assay [2] was inactive.
As for `N[C@H](CCCC(=O)O)C(=O)O`, the outcome in assay [1] and in assay [2] was inactive.
With `CCN(CC)CCC[C@H](C)Nc1c2ccc(Cl)cc2nc2ccc(OC)cc12`, the compound was classed as inactive in assay [1] and in assay [2].
Take `Nc1nc2c(nc(Br)n2[C@@H]2O[C@H]3COP(=O)(O)O[C@@H]3[C@H]2O)c(=O)[nH]1`: the compound was classed as inactive in assay [1] and in assay [2].
As for `OC[C@@H]1O[C@@H](n2cnc3c(Nc4ccccc4)ncnc32)[C@@H](O)[C@H]1O`, the compound was classed as inactive in assay [1] and in assay [2].
For the compound `CSc1nc(N)c2ncn([C@@H]3O[C@@H](COP(=O)(O)OP(=O)(O)O)[C@@H](O)[C@H]3O)c2n1`, the result in assay [1] and in assay [2] was inactive.
For `CC(C)(C)c1ccc(S(=O)(=O)/C=C\C#N)cc1`, the call in assay [1] and in assay [2] was inactive.
Turning to `COc1cc2nc(N3CCN(C(=O)OCc4ccccc4)[C@H](C(=O)NC(C)(C)C)C3)nc(N)c2cc1OC`, the result in assay [1] and in assay [2] was inactive.
For `CNC(=O)[C@@H]1O[C@@H](n2cnc3c(N)ncnc32)[C@@H](O)[C@H]1O`, the compound was classed as inactive in assay [1] and in assay [2].
Consider `CCCCCCCCCC(=O)N[C@@H](CN1CCOCC1)[C@@H](O)c1ccccc1`, for which the result in assay [1] and in assay [2] was inactive.
Take `Oc1ccc(/C=C\c2cc(O)cc(O)c2)cc1`: the compound was classed as inactive in assay [1] and in assay [2].
In the case of `CN[C@]1(C)[C@@H]2CC[C@@H](C2)C1(C)C`, the compound was called inactive in assay [1] and in assay [2].
Consider `CCCCCCCCCCCCCCCCCCNC(=O)OC[C@@H](COP(=O)([O-])OCC[n+]1ccsc1)OC`, for which the call in assay [1] and in assay [2] was inactive.
Take `N[C@@H](CO)C(=O)O`: the result in assay [1] and in assay [2] was inactive.
For `Nc1ncnc2c1nc(Br)n2[C@@H]1O[C@H]2COP(=O)(O)O[C@@H]2[C@H]1O`, the compound was classed as inactive in assay [1] and in assay [2].
For the compound `C[C@@H](CN(C)C)CN1c2ccccc2CCc2ccccc21`, the result in assay [1] and in assay [2] was inactive.
For `C[C@@H]1C(=O)N(C)C(=O)c2nc[nH]c21`, the result in assay [1] and in assay [2] was inactive.
As to `CN1CC[C@@]2(CCN3CCc4c(oc5ccccc45)[C@@H]3C2)N(C)C1=O`, the compound was classed as inactive in assay [1] and in assay [2].
For `O=C(O)CCC(=O)N1CCC[C@H]1C(=O)O`, the compound was classed as inactive in assay [1] and in assay [2].
For the compound `COc1ccc(CCNC[C@H](O)c2ccc(O)cc2)cc1OC`, the compound was classed as inactive in assay [1] and in assay [2].
In the case of `C[C@@]12CCC(=O)C=C1CC[C@@H]1[C@@H]2[C@H](O)C[C@]2(C)[C@@H]1CC[C@]2(O)C(=O)COC(=O)CCC(=O)O`, the compound was classed as inactive in assay [1] and in assay [2].
For the compound `COc1ccc(CCN(C)CCC[C@@](C#N)(c2ccc(OC)c(OC)c2)C(C)C)cc1OC`, the call in assay [1] and in assay [2] was inactive.
Take `CCCCCCCCCCCCCCC/C=C\[C@H](O)[C@@H](NC(=O)CCCCCCCCCCCCC)OC` (tested in a mixture with another compound): the outcome in assay [1] and in assay [2] was inactive.
Take `NC(=S)c1ccc[n+]([C@@H]2O[C@@H](COP(=O)([O-])OP(=O)(O)OC[C@@H]3O[C@@H](n4cnc5c(N)ncnc54)[C@@H](OP(=O)(O)O)[C@H]3O)[C@@H](O)[C@H]2O)c1`: the outcome in assay [1] and in assay [2] was inactive.
`CCCC[S@@](=N)(=O)CC[C@@H](N)C(=O)O`: the outcome in assay [1] and in assay [2] was inactive.
Take `N[C@H](Cc1ccc(Cl)cc1)C(=O)O`: the outcome in assay [1] and in assay [2] was inactive.
Turning to `C[C@H](N)C(=O)OC(C)(C)Cc1ccc(Cl)cc1`, the outcome in assay [1] and in assay [2] was inactive.
For the compound `CC(=O)/C(C)=N\O`, the compound was called inactive in assay [1] and in assay [2].
For the compound `CN(C)c1ccc(/C=C2/C(=O)Nc3ccccc32)cc1`, the call in assay [1] and in assay [2] was inactive.
Regarding `C=CCN1CCc2c(cc(O)c(O)c2Br)[C@H](c2ccccc2)C1`, the call in assay [1] and in assay [2] was inactive.
Turning to `C[C@@H](CN1CCC(Cc2ccccc2)CC1)[C@H](O)c1ccc(O)cc1`, the compound was called inactive in assay [1] and in assay [2].
With `OC[C@@H]1O[C@@H](n2cnc3c(N[C@@H]4C[C@@H]5CC[C@H]4C5)ncnc32)[C@@H](O)[C@H]1O`, the call in assay [1] and in assay [2] was inactive.
With `CCCCC/C=C\C[C@H](O)/C=C\c1cccc(C[C@H](O)CCCCO)n1`, the compound was called inactive in assay [1] and in assay [2].
For `COc1cc([C@H](O)C(=O)O)ccc1O`, the compound was classed as inactive in assay [1] and in assay [2].
With `CCCCC#Cc1nc(N)c2ncn([C@@H]3O[C@@H](C(=O)NCC)[C@H](O)[C@@H]3O)c2n1`, the compound was classed as inactive in assay [1] and in assay [2].
With `CC1CCN(CC[C@@H]2CCCN2S(=O)(=O)c2cccc(O)c2)CC1`, the outcome in assay [1] and in assay [2] was inactive.
`C[C@H](NCCc1ccc(O)cc1)[C@@H](O)c1ccc(O)cc1`: the call in assay [1] and in assay [2] was inactive.
On to `O=C(O)CNC(=O)[C@@H](CS)Cc1ccccc1`, for which the call in assay [1] and in assay [2] was inactive.
With `CCN(CC)CCC[C@H](C)Nc1ccnc2cc(Cl)ccc12`, the result in assay [1] and in assay [2] was inactive.
As to `COc1cc2c(cc1OC)[C@H](c1ccccc1)CN(C)CC2`, the compound was called inactive in assay [1] and in assay [2].
`O=C1c2c(O)cc(O)cc2O[C@@H](c2ccc(O)c(O)c2)[C@H]1O`: the result in assay [1] and in assay [2] was inactive.
As for `C=CCN1CCc2cc(O)c(O)cc2[C@H](c2ccccc2)C1`, the compound was called inactive in assay [1] and in assay [2].
Regarding `C[C@@H](Cc1ccccc1)Nc1ncnc2c1ncn2[C@@H]1O[C@@H](CO)[C@H](O)[C@@H]1O`, the result in assay [1] and in assay [2] was inactive.
Regarding `Cc1c(C)c2c(c(C)c1O)CC[C@@](C)(CN1CCN(c3cc(N4CCCC4)nc(N4CCCC4)n3)CC1)O2`, in assay [2], the call was inactive.
With `O=C(O)[C@H]1C[C@H](C(=O)O)N1`, the compound was called inactive in assay [2].
As to `C=CCN1CCc2c(cc(O)c(O)c2Cl)[C@H](c2ccccc2)C1`, the compound was classed as inactive in assay [1] and in assay [2].
In the case of `O=c1n(CC2CO2)c(=O)n(CC2CO2)c(=O)n1CC1CO1` (configuration not stated), the Potency in assay [3] was 31.6 µM (active).
Turning to `CCCCCCCCCCCCCCCCCC(=O)O[C@H](CC(=O)O)C[N+](C)(C)C`, the call in assay [1] and in assay [2] was inactive.
Turning to `O[C@H](CN1CCN(c2cccc(Cl)c2)CC1)C(c1ccccc1)c1ccccc1`, the result in assay [2] was inactive.
For `CC(C)C[C@H](NC(=O)[C@@H](O)[C@@H](N)Cc1ccccc1)C(=O)O`, the result in assay [1] and in assay [2] was inactive.
For the compound `C[C@@](N)(Cc1ccc(O)c(O)c1)C(=O)O`, the result in assay [2] was inactive.
As for `CCn1ccnc1C[C@@H]1COc2ccccc2O1`, the result in assay [1] and in assay [2] was inactive.
As to `Nc1nc(SCc2ccc([N+](=O)[O-])cc2)c2ncn([C@@H]3O[C@@H](CO)[C@@H](O)[C@H]3O)c2n1`, the call in assay [2] was inactive.
With `O=c1cc(O)cc(/C=C\c2ccc(O)c(O)c2)o1`, the compound was classed as inactive in assay [2].
